Most compounds without a hit are left out; they make up all but 2.4% or so of the library.
Cruzain inh Det: qHTS Assay for Promiscuous and Specific Inhibitors of Cruzain (with detergent). Cruzipain (Trypanosoma cruzi), P25779. purified cruzain, Z-FR-AMC fluorescence, 0.01% Triton. Potency, µM, without a hit: max response, negative = inhibition, hits mostly inhibitors. actives 0.43% (n = 200,000). AID 1478, 2009;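 note: plate controls were neutral wells for no effect and buffer without enzyme for full effect; nearly all actives have a fitted effect of over 40% in size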
Target sequence (P25779 123-467 limits assumed): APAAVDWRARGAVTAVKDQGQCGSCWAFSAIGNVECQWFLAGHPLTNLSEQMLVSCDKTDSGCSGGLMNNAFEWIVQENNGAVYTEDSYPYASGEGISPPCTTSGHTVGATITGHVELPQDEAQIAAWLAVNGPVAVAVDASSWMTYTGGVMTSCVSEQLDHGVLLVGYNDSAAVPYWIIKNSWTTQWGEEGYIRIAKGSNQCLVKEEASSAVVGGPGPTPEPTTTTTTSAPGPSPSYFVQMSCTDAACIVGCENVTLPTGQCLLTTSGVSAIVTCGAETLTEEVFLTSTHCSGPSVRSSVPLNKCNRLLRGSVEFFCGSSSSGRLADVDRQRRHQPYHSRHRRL
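In this qHTS format, compounds are incubated with 1.5 nM cruzain for 15 min at room temperature before 2 uM Z-FR-AMC is added. Release of AMC is followed at 360/450 nm, and progress is taken as the 60 s fluorescence difference.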
Cruzain noTriton: qHTS Assay for Promiscuous and Specific Inhibitors of Cruzain (without detergent) | Cruzipain (Trypanosoma cruzi), P25779 | purified cruzain, Z-FR-AMC fluorescence, no detergent | Potency, µM, without a hit: max response, negative = inhibition, hits mostly inhibitors | actives 2.3% (n = 200,000);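 note: plate controls were enzyme without inhibitor for no effect and buffer without enzyme for full effect; nearly all actives have a fitted effect of over 40% in size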
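Purified cruzain at 1.5 nM, pre-incubated 15 min with compound at room temperature in 100 mM sodium acetate pH 5.5, 5 mM DTT, 0.00005% Triton X-100. Reaction started with 2 uM Z-FR-AMC; AMC fluorescence increase over 60 s gives rate.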
Starred values were filed as active, the others as inactive; ! = not active in a repeat. Calls come from the whole dose curve; as a rule, active = well fitted curve in the direction sought with a large enough effect; inconclusive = small, poorly fitted or top-dose-only effect, or another doubt; inactive = no such curve, though single readings can be large; an effect the other way counts as inactive or inconclusive. Potency is the fitted concentration of half-maximal effect.

Results for CCc1ccc(OCC(=O)NC(=S)Nc2ccc(C)cc2C)c(Br)c1 ?
Cruzain inh Det: 6.0%; Cruzain noTriton: 12.6µM*

What do the screens show for `COc1ccccc1[C@@H]1C(c2ccc(F)cc2)=NN(c2ccc(Br)cc2)[C@H]1C(=O)N1CCOC1=O`?
Cruzain inh Det: 1.0%; Cruzain noTriton: 25.1µM*

Results for CC(C)Cn1nnnc1S(=O)(=O)CCc1ccccc1 ?
Cruzain inh Det: 4.3%; Cruzain noTriton: 3.5%

What do the screens show for `NC(=NCc1ccccc1)NC(=O)c1nc(Cl)c(N)nc1N`?
Cruzain inh Det: -13.1%; Cruzain noTriton: 14.1µM*!

Results for CCOc1ccc(CCNC(=O)c2cc3c(=O)n(C)c4ccccc4c3n2C)cc1OCC ?
Cruzain inh Det: 0.0%; Cruzain noTriton: -10.7%

Results for Cc1ccc(-n2ncc3c(NCCc4ccccc4)ncnc32)cc1 ?
Cruzain inh Det: -0.7%; Cruzain noTriton: -17.0%

Results for C=C(C)Cn1c(CCNC(=O)CCC)nc2ccccc21 ?
Cruzain inh Det: -2.3%; Cruzain noTriton: 15.8µM*

How did COc1ccccc1C(=O)Nc1c(C(=O)Nc2ccccc2F)oc2ccccc12 do in these assays?
Cruzain inh Det: -6.2%; Cruzain noTriton: -24.5%

What do the screens show for `O=C(Nc1ccc(Cl)cc1)c1ccc2c(c1)N(Cc1ccccc1)C(=O)c1ccccc1S2(=O)=O`?
Cruzain inh Det: -6.9%; Cruzain noTriton: inconclusive

How did COc1cccc(C(=O)N(Cc2ccco2)c2ccccn2)c1 do in these assays?
Cruzain inh Det: 2.4%; Cruzain noTriton: -7.8%

Results for COc1ccccc1CNC(=O)c1cccc(-c2ccccc2OC)n1 ?
Cruzain inh Det: 3.7%; Cruzain noTriton: -7.6%

What do the screens show for `Cc1c(/C=C(\C#N)c2nn(-c3ccccc3)c(N)c2C#N)c2ccccc2n1Cc1ccc(F)cc1`?
Cruzain inh Det: -1.2%; Cruzain noTriton: 3.98µM*

How did O=S(=O)(c1cccc(C(F)(F)F)c1)N1c2ccccc2-n2cccc2[C@H]1c1cccnc1 do in these assays?
Cruzain inh Det: -1.0%; Cruzain noTriton: 28.9%

Results for COc1cc(/C=N/NC(=O)c2cc(-c3cccn3C)n[nH]2)cc(OC)c1OC ?
Cruzain inh Det: -1.7%; Cruzain noTriton: 5.8%

What do the screens show for `Cc1ccc(-n2ncc(C(=O)N3CCCCC3)c2C2CCN(C(=O)OC(C)(C)C)CC2)c(C)c1`?
Cruzain inh Det: -2.2%; Cruzain noTriton: inconclusive

What do the screens show for `CN(C)c1ccc(N=Nc2ccccc2)cc1`?
Cruzain inh Det: -8.1%; Cruzain noTriton: -12.6%

Results for Cc1ccc(C(=O)C(C(=O)/C=C/c2ccccc2)=C2SCCCS2)cc1 ?
Cruzain inh Det: -7.5%; Cruzain noTriton: 25.1µM*

How did CN(C)c1ccc(/C=N/c2cc(-c3ccccc3)nn2-c2ccccc2)cc1 do in these assays?
Cruzain inh Det: -5.1%; Cruzain noTriton: 20µM*

Results for COC(=O)c1ccc(C(NC(=O)OCc2ccccc2)/C(=C/[C@@H](C)C(=O)N(C)Cc2ccccc2)c2cccnc2)cc1 (stereo partly drawn) ?
Cruzain inh Det: -0.7%; Cruzain noTriton: inconclusive

Results for COc1cc2c(cc1NC(=S)NC(=O)/C=C/c1ccc(OC)c(OC)c1)oc1ccccc12 ?
Cruzain inh Det: -2.9%; Cruzain noTriton: -24.9%

What do the screens show for `Cc1cc(C=C(C#N)C#N)c(C)n1-c1ccccc1`?
Cruzain inh Det: -0.5%; Cruzain noTriton: -0.6%

What do the screens show for `Cc1ccccc1NC(=O)CSc1nc(N2CCCCC2)nc(N2CCCCC2)n1`?
Cruzain inh Det: -1.4%; Cruzain noTriton: -0.8%

What do the screens show for `O=C(/C=C/c1ccc2ccccc2c1)c1ccoc1`?
Cruzain inh Det: 6.5%; Cruzain noTriton: 20µM*

Results for Cc1sc(N/N=C/C=C/c2ccccc2)nc1-c1ccccc1 ?
Cruzain inh Det: -0.4%; Cruzain noTriton: 7.94µM*

What do the screens show for `CCOc1cc2c(C#N)c(N3CCCCC3)nc(N)c2c(N)n1`?
Cruzain inh Det: -9.1%; Cruzain noTriton: -11.1%

What do the screens show for `COc1cccc(Nc2sc(C(=O)c3ccc(F)cc3)c(N)c2C(=O)NCc2ccc(C)cc2)c1`?
Cruzain inh Det: -0.4%; Cruzain noTriton: inconclusive

How did COC(=O)[C@@]1(Cc2ccccc2)[C@H]2c3cc(C(=O)N(C)C)n(Cc4ccccc4)c3C[C@H]2CN1C(=O)c1ccccc1 do in these assays?
Cruzain inh Det: -2.2%; Cruzain noTriton: inconclusive

What do the screens show for `CCCN(CCC)CCCNC(=O)c1cc2cc3ccc(OC)cc3nc2o1`?
Cruzain inh Det: 25.1µM*; Cruzain noTriton: inconclusive

How did O=C(CSc1nc2c(sc3ccccc32)c(=O)n1-c1ccccc1)NCc1ccco1 do in these assays?
Cruzain inh Det: -13.8%; Cruzain noTriton: inconclusive

Results for COCCNC(=O)[C@@]1(Cc2ccccc2)C=C[C@@H](C)N1C(=O)OC ?
Cruzain inh Det: 5.5%; Cruzain noTriton: -10.7%

How did Nc1c(C(=O)c2ccccc2)sc2c1c(=O)[nH]c(=O)n2-c1ccccc1 do in these assays?
Cruzain inh Det: -7.6%; Cruzain noTriton: 11.4%

What do the screens show for `CO[C@@H]1/C=C\O[C@]2(C)Oc3c(C)c(O)c4c(O)c(cc(O)c4c3C2=O)NC(=O)/C(C)=C\C=C/[C@H](C)[C@@H](O)[C@H](C)[C@H](O)C(C)[C@H](OC(C)=O)[C@@H]1C` (stereo partly drawn)?
Cruzain inh Det: -0.9%; Cruzain noTriton: inconclusive

What do the screens show for `NC(=O)c1ccc(NC(=O)COC(=O)c2cccc(Oc3ccccc3)c2)cc1`?
Cruzain inh Det: 0.7%; Cruzain noTriton: 15.8µM*

What do the screens show for `CC1CCCN(S(=O)(=O)c2cc(C(=O)NCc3ccccc3Cl)n(C)c2)C1` (stereo not drawn)?
Cruzain inh Det: -10.0%; Cruzain noTriton: -7.6%

Results for COc1ccc(C)cc1NC(=O)c1cc2c(s1)-c1ccccc1SC2 ?
Cruzain inh Det: -6.3%; Cruzain noTriton: 15.8µM*

What do the screens show for `CCn1c2ccccc2c2cc(NC(=O)COC(=O)c3cccc(S(=O)(=O)NC)c3)ccc21`?
Cruzain inh Det: -2.2%; Cruzain noTriton: -26.3%

How did COc1cc([N+](=O)[O-])ccc1NC(=O)CSc1nc2ccccc2n1-c1ccccc1 do in these assays?
Cruzain inh Det: -2.4%; Cruzain noTriton: 12.6µM*

How did COc1ccc(Oc2nc(Oc3ccc(OC)cc3)nc(Oc3ccc(OC)cc3)n2)cc1 do in these assays?
Cruzain inh Det: 1.6%; Cruzain noTriton: 3.16µM*

What do the screens show for `Cc1cc2cc(CN(Cc3cccs3)C(=S)NCc3ccco3)c(=O)[nH]c2cc1C`?
Cruzain inh Det: -5.1%; Cruzain noTriton: inconclusive

What do the screens show for `N#Cc1cccc(NC(=O)c2ccc3c(c2)N(Cc2cccc(Cl)c2)C(=O)c2ccccc2S3(=O)=O)c1`?
Cruzain inh Det: -2.8%; Cruzain noTriton: 6.31µM*

How did Cc1ccc(C(=O)NCCC(C)C)cc1NC(=O)c1nsc2ccccc12 do in these assays?
Cruzain inh Det: 1.2%; Cruzain noTriton: 8.1%

Results for CN(C)c1ccc(C2CC(c3c(O)n(C4CCCCC4)c(=O)[nH]c3=O)=Nc3ccccc3S2)cc1 (stereo not drawn) ?
Cruzain inh Det: -4.9%; Cruzain noTriton: 12.8%

What do the screens show for `O=C(O)c1cc[c]([Hg][S]c2ncnc3nc[nH]c23)cc1`?
Cruzain inh Det: -1.3%; Cruzain noTriton: 17.9%

How did COc1cccc(NC(=O)C2CCN(S(=O)(=O)c3ccc4[nH]c5c(c4c3)CCCCC5)CC2)c1 do in these assays?
Cruzain inh Det: -1.7%; Cruzain noTriton: 20µM*

Results for O=C(O)C1CC2(C1)CC(C(=O)O)C2 (stereo not drawn) ?
Cruzain inh Det: -0.3%; Cruzain noTriton: 3.6%

What do the screens show for `CCOC(=O)c1cnc2cc(-c3ccc(Cl)cc3)nn2c1-c1ccccc1`?
Cruzain inh Det: -1.6%; Cruzain noTriton: 7.1%

How did COc1ccc(CN2CCN(CC(O)Cn3c4ccccc4c4ccccc43)CC2)cc1 (stereo not drawn) do in these assays?
Cruzain inh Det: -0.4%; Cruzain noTriton: 9.9%

How did CCOC(=O)c1c(/N=C/c2c(O)n(-c3ccc(F)cc3)c(=S)[nH]c2=O)sc2c1CCCC2 do in these assays?
Cruzain inh Det: -5.8%; Cruzain noTriton: -11.0%

From PubChem BioAssay
